# Screens as filed in PubChem.
# Gal4-VP16 FLuc: Gal4-VP16 reporter inhibition counter-screen | Potency, µM (top dose mostly 53.6 µM), for the others: at the top dose activity, negative = inhibition, actives largely listed as inhibitors | Drosophila S2 Gal4-VP16 UAS-luciferase, luminescence, 20 h | 3.5% of 310,000 active;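 further: Gal4-VP16 expression switched on by copper sulfate through the metallothionein promoter; potency means the concentration at half of the fitted maximal effect; nearly all actives have a fitted effect of over 50% in size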
# TrxR1 inh: blocks rat thioredoxin reductase 1; recombinant rTrxR1, NADPH fluorescence consumption, selenite substrate; Potency, µM (series often up to 114 µM), for inactives: at the top dose activity change, negative = inhibition, hits mostly inhibitors; 1% of 390,000 active; AID 588453; further: potency means the concentration at half of the fitted maximal effect; nearly all actives have a fitted effect of over 65% in size
#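 Rat TrxR1 (90 nM in the dispensed reagent) was pre-reduced with 400 uM NADPH for 5 min at room temperature, then incubated with compound for 15 min. After 400 uM selenite was added, NADPH fluorescence (Ex 340/Em 450 nm) was followed for 8 min.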
# Coupling enz: inhibits coupling enzyme system, counter-screen for aldolase hits; coupling enzyme system counterscreen, AmpLite Red fluorescence; activity change, negative = inhibition, % at 58.2 µM, hits read low; 0.67% of 290,000 active; AID 2472; in the data active means activity change below about -30%
#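 First, compound is pin-transferred into glyceraldehyde-3-phosphate coupling-enzyme reagent at 57.5 uM final and held 10 min at RT. Next, substrate, coupling system and AmpLite Red are added. After 20 min RT, fluorescence (525/598 nm) is read.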
# TrxR1 substrate: substrates of rat thioredoxin reductase 1; purified TrxR1 substrate turnover, NADPH consumption readout; 0.01% of 390,000 active; AID 588456; Potency, µM (doses to about 114 µM), for inactives: top-dose activity change, negative = substrate turnover; O89049; further: potency means the concentration at half of the fitted maximal effect; nearly all actives have a fitted effect of over 50% in size
#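 Rat TrxR1, dispensed at 90 nM, was prereduced with 400 uM NADPH (final) for 5 min at ~22 deg C, then incubated with compound 15 min before 400 uM selenite. A first-read NADPH fluorescence drop versus no-compound background flagged substrates.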
# GALK inhibitor: galactokinase (human) inhibition. AID 1868. Purified GALK, Kinase-Glo residual ATP luminescence. Potency, µM (top dose mostly 57.5 µM), inactives show at the highest dose activity change, negative = inhibition, hits mostly inhibitors. 0.007% of 270,000 active; further: potency means the concentration at half of the fitted maximal effect
# Target sequence (P51570 whole entry, looked up): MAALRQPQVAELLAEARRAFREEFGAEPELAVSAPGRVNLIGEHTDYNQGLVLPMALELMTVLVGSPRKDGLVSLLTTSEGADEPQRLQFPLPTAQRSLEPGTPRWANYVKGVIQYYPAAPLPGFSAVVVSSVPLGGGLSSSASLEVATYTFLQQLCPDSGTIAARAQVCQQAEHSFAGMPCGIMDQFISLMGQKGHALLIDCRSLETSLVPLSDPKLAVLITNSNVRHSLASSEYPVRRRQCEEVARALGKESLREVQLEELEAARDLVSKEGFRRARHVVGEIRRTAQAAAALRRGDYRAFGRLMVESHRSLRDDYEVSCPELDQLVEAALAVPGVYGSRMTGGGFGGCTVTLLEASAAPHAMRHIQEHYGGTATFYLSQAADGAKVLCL
#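 Human GALK (5 nM) with 35 uM ATP and 100 uM galactose in 20 mM HEPES pH 8.0, 5 mM MgCl2, 60 mM NaCl, 1 mM DTT, 0.01% BSA. After 1 h at room temperature, leftover ATP was read by Kinase-Glo Plus luminescence.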
# RORgamma inh: ROR gamma (mouse) transcription inhibition. P51450. Drosophila S2 Gal4-RORgamma UAS-luciferase reporter, 20 h. Potency, µM (doses to about 53.6 µM), for inactives: top-dose activity change, negative = inhibition, usual class: inhibitors. 5.4% of 310,000 active. AID 2551; further: potency means the concentration at half of the fitted maximal effect; nearly all actives have a fitted effect of over 60% in size
#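 Luminescence from a UAS-regulated Photinus luciferase reporter in stably transfected Drosophila Schneider cells is measured; decreased signal marks ROR gamma inhibition. Fusion expression is induced by 700 uM copper sulfate for 20 hr.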
# Numbers without * were called inactive; u = inconclusive; x = no result shown; ! = not active in a repeat; [ ] = remark or other dose. Hits are enriched below; roughly 5.9% of the tested compounds scored in any of these assays. Unless noted, the call rests on the fitted dose curve; in most records, active means well fitted curve in the direction sought with a large enough effect; inconclusive means small, poorly fitted or top-dose-only effect, or another doubt; inactive means no such curve, though single readings can be large; an effect the other way counts as inactive or inconclusive. On the % scale 0 is the no-effect control and ±100 the full control effect.
SMILES,Gal4-VP16 FLuc,TrxR1 inh,Coupling enz,TrxR1 substrate,GALK inhibitor,RORgamma inh
COC(=O)C1=C(c2ccccc2)C[C@@H]2CC[C@H]1N2C(=O)NCc1cccc2ccccc12,x,8.6%,x,1.6%[57.1 µM],x,x
COc1cc2c(cc1OC)-c1c(OC)c(OC)cc3c1[C@H](C2)N(C)CC3,-17.6%,-20.8%,-33.8*,10.5%,x,-6.9%
CCn1ccnc1CN1CCCC(C(=O)c2ccc(OC)cc2OC)C1 (configuration not stated),6.31µM*,3.1%,0.1,-4.7%,-2.1%,3.55µM*
O=C1C=CC(=O)C(Cl)=C1,u,x,-22.3,x,x,11.2µM*
CC/C=C\C/C=C\C/C=C\C/C=C\C/C=C\CCCC(=O)NC(C)C(=O)O (configuration not stated),3.3%,x,-0.1,x,x,2.9%
Cc1cc(/C=C2\C(=O)NC(=O)N(Cc3ccco3)C2=O)c(C)n1-c1ccc(O)cc1,-12.3%,u,9.9,-2.1%,-2.8%,6.7%
CCC(C)N1CCN(C(=O)COc2ccc3ccccc3c2)CC1 (configuration not stated),4.2%,20.2%,-2.1,1.6%,-3.7%,3.9%
COC(=O)C1=C(c2cccc(OC)c2OC)C[C@@H]2CC[C@H]1N2C(=O)NCc1ccc(F)cc1,x,5.2%,x,1.4%,x,x
O=C1CCC[C@H]2[C@@H]3CCCN4CCC[C@H](CN12)[C@H]34,-1.5%,x,3.3,x,x,-8.7%
COc1ccc(-c2nc3ccccc3c(=O)n2-c2nccs2)cc1,u,-3.6%,3.2,-3.4%,2.9%,6.31µM*
CCN1CCN(c2ccc([N+](=O)[O-])cc2C=C2C(=O)NC(=O)NC2=O)CC1,-10.0%,u,-3.9,-10.3%,-4.2%,-6.4%
COc1ccc(-c2nc3ccccc3c(=O)n2-c2ccc(OC)cc2)cc1,7.1%,22.2%,5.9,-2.3%,3.7%,3.9%
COC(=O)C1=C(c2ccc(S(C)(=O)=O)cc2)C[C@@H]2CC[C@H]1N2C(=O)NCc1ccco1,x,1.0%,x,21.0%,x,x
CCC1/C=C/C=CCC(C)C(O)[C@@](C)(O)C(=O)C(C)C(O)C(C)C(=O)C(C)C(O)C(C)C=CC(=O)O[C@H]2C(C)C(CC1)O[C@]1(CCC(C)C(CC(C)O)O1)C2C (some centres not stated),50.1µM*,x,-8.4,x,x,0.0006µM*
CCN1CCc2ccccc2C1,-3.9%,14.4%,1.3,-5.9%,-2.9%,-0.3%
CN1CCc2cc3c(cc2C1C1OC(=O)c2c1ccc1c2OCO1)OCO3 (configuration not stated),-10.2%,x,0.7,x,x,10.7%
COc1ccc(OC)c(N2C(=O)/C(=C/c3ccco3)C(=O)NC2=S)c1,-12.8%,28.2µM*,0.1,-9.8%,-19.6%,-18.1%
CCC(C=C[C@@H]1OC(=O)C=C[C@H]1C)=C[C@H](C)CC=CC(C)=C[C@@H](C)C(=O)[C@@H](C)[C@H](O)[C@@H](C)CC(C)=CC(=O)O,1.26µM*,x,-59.1*,x,x,u
C[C@H]1CC[C@@H]2[C@@H](C)[C@H]3[C@H](C[C@H]4[C@@H]5CC=C6C[C@@H](O[C@@H]7O[C@H](CO)[C@H](O)[C@H](O[C@@H]8O[C@H](CO)[C@@H](O)[C@H](O)[C@H]8O)[C@H]7O[C@@H]7O[C@@H](C)[C@H](O)[C@@H](O)[C@H]7O)CC[C@]6(C)[C@H]5CC[C@]34C)N2C1,-22.1%,70.8µM*,-4.2,0.0%,x,-3.6%
COC(=O)C1C=C2c3cccc4[nH]cc(c34)CC2N(C)C1 (configuration not stated),-1.3%,x,-34.1*,x,-1.5%,-30.1%
COC(=O)CCCc1[se]c2ccccc2c1I,-3.1%,x,4.6,x,x,42.0%
COc1cccc(Oc2c(C)oc3cc(OC(=O)N(C)C)ccc3c2=O)c1,0.4%,18.0%,3.1,3.2%,-0.4%,15.0%
CN1C(=O)C(=Cc2ccc(Sc3ccccc3)o2)C(=O)N(C)C1=S,x,20µM*,x,-3.1%,x,x
COC(=O)C1=C(c2cccc(OCc3ccccc3)c2)C[C@@H]2CC[C@H]1N2C(=O)NCc1ccc(OC)c(OC)c1,x,15.6%,x,-0.9%,x,x
Cc1ccc(/C=C2\C(=O)NC(=S)N(c3cccc(F)c3)C2=O)o1,-19.5%,7.94µM*,3.4,-2.6%,4.2%,11.2µM*
SMILES,Gal4-VP16 FLuc,TrxR1 inh,Coupling enz,TrxR1 substrate,GALK inhibitor,RORgamma inh
CCOc1ccc(-c2nc3ccc(-c4nc5ccc(N6CCN(C)CC6)cc5[nH]4)cc3[nH]2)cc1,u,x,-2.4,x,x,2.24µM*
CN1C(=O)C(=Cc2cn(CC#N)c3ccccc23)C(=O)N(C)C1=O,-8.0%,-25.2%,0.8,4.0%,x,22.2%
O=C1NC(=O)C(=Cc2ccc(N3CCOCC3)cc2)C(=O)N1,-3.0%,u,-0.2,-3.1%,7.4%,-6.3%
O=c1[nH]c(=O)n(Cc2ccco2)c(O)c1C=NCCCn1ccnc1,3.3%,-20.0%,3.0,-3.6%,0.2%,-6.4%
CN1C[C@H](CNC(=O)OCc2ccccc2)C[C@H]2c3cccc4c3c(cn4C)C[C@@H]21,-7.4%,x,-0.1,x,x,u
CCC1(c2ccccc2)C(=O)NC(=S)NC1=O,x,1.7%[11.4 µM],x,7.0%[57.1 µM],x,x
COc1cc([C@@H]2c3cc4c(c(O)c3C[C@H]3COC(=O)[C@@H]32)OCO4)cc(OC)c1OC,x,6.1%,x,7.3%,x,x
O=C(O)c1ccc(-c2ccc3cc(C45CC6CC(CC(C6)C4)C5)c(O)cc3c2)cc1,11.2µM*,x,-9.7,x,x,u
CN1C(=O)/C(=C\c2ccc(N3CCCCCC3)cc2)C(=O)NC1=S,2.2%,20µM*,2.3,-2.2%,6.5%,-5.4%
CCOc1ccccc1-n1c(O)c(C=NCCCn2ccnc2)c(=O)[nH]c1=O,1.3%,12.4%,2.4,-21.5%[57.1 µM],6.8%,-11.2%
CCOc1ccc(C2CC(c3c(O)n(C)c(=O)n(C)c3=O)=NN2)cc1 (configuration not stated),u,11.3%[57.1 µM],0.5,8.8%[57.1 µM],0.1%,u
COc1cccc2c1O[C@H]1C(=O)CC[C@H]3CN(C)CCC231 (some centres not stated),x,14.5%[57.1 µM],x,-1.9%,x,x
CC(C)C[C@H]1C(=O)N2CCC[C@H]2[C@]2(O)O[C@](NC(=O)[C@@H]3C=C4c5cccc6[nH]cc(c56)C[C@H]4N(C)C3)(C(C)C)C(=O)N12,x,15.8µM*,x,22.4%,x,x
CNC(=O)Oc1cccc(-c2cn3cc(Cl)ccc3n2)c1,5.01µM*,14.8%[57.1 µM],-8.2,28.1%,x,-40.0%
CCOc1ccc(C=C2C(=O)NC(=S)NC2=O)cc1OCC,x,8.91µM*,x,7.7%[57.1 µM],x,x
CN1C(=O)/C(=C\c2ccc(N3CCCCC3)o2)C(=O)NC1=S,-6.8%,-12.1%[57.1 µM],1.2,16.7%[57.1 µM],2.5%,-27.3%
Fc1ccccc1-c1n[nH]c(=S)n1Cc1ccccc1,11.2µM*,-5.4%,2.3,2.4%,x,7.08µM*
COc1cc2[nH]c(=S)n(-c3ccccc3)c(=O)c2cc1OC,-29.9%,-8.4%,-1.7,0.9%,0.0%,3.98µM*
Cc1ccccc1CCNCc1cc2cccc(C)c2[nH]c1=O,10µM*,5.4%,3.0,-0.4%,0.0%,u
CCOc1cc(C=C2C(=O)NC(=O)NC2=O)ccc1OS(=O)(=O)c1ccccc1,-5.2%,u,-5.3,2.8%[57.1 µM],-0.5%,-14.0%
